Laboratory results: the supplement of paper PMC6555819

Experiments:
Test in all cases: PBM binding z-score (relative to random genomic background probes); higher = stronger binding; sequences stand for … in GC…GCGATTGACAGCGTAGAATGAAGG
[1] = system: FXR:RXRa (NR concentration 270 nM, RXRa partner concentration 90 nM)
Method in brief: (§1)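 Ligand-free nuclear receptor dimers were applied to custom Agilent 4×180K protein-binding microarrays whose double-stranded probes carried direct-repeat seeds, single-nucleotide variants, half-site ablations and random human genomic background sequences in 34-nt variable regions. Incubation lasted 1 h. Binding z-scores were computed against the random background probes from regression-normalized fluorescence.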

[2] = system: LXRa:RXRa (NR concentration 270 nM, RXRa partner concentration 90 nM)
Method in brief: as §1

[3] = system: LXRa homodimer (NR concentration 270 nM)
Method in brief: as §1

[4] = system: LXRb:RXRa (NR concentration 270 nM, RXRa partner concentration 90 nM)
Method in brief: as §1

[5] = system: LXRb homodimer (NR concentration 270 nM)
Method in brief: as §1

[6] = system: PPARa:RXRa (NR concentration 270 nM, RXRa partner concentration 90 nM)
Method in brief: as §1

[7] = system: PPARg:RXRa (NR concentration 180 nM, RXRa partner concentration 90 nM)
Method in brief: as §1

[8] = system: PPARg:RXRa 270nM:90nM, anti-RXR (NR concentration 270 nM, RXRa partner concentration 90 nM)
Method in brief: as §1

[9] = system: PPARg:RXRa 30nM:10nM, anti-RXR (NR concentration 30 nM, RXRa partner concentration 10 nM)
Method in brief: as §1

[10] = system: PPARg:RXRa 90nM:30nM, anti-RXR (NR concentration 90 nM, RXRa partner concentration 30 nM)
Method in brief: as §1

[11] = system: PPARg:RXRa DBDmut IVT, anti-RXR (DBD mutation: RXRa K156A/R161A, NR concentration 270 nM, RXRa partner concentration 90 nM)
Method in brief: as §1

[12] = system: PPARg:RXRa IVT, anti-PPARg (NR concentration 270 nM, RXRa partner concentration 90 nM)
Method in brief: as §1

[13] = system: PPARg DBDmut:RXRa IVT, anti-PPARg (DBD mutation: PPARg1 K132A/R137A, NR concentration 270 nM, RXRa partner concentration 90 nM)
Method in brief: as §1

[14] = system: PPARg DBDmut IVT, anti-PPARg (DBD mutation: PPARg1 K132A/R137A, NR concentration 270 nM)
Method in brief: as §1

[15] = system: PPARg homodimer (NR concentration 180 nM)
Method in brief: as §1

[16] = system: PXR:RXRa (NR concentration 270 nM, RXRa partner concentration 90 nM)
Method in brief: as §1

[17] = system: PXR homodimer (NR concentration 270 nM)
Method in brief: as §1

[18] = system: RARa:RXR (NR concentration 270 nM, RXRa partner concentration 90 nM)
Method in brief: as §1

[19] = system: RARa homodimer (NR concentration 270 nM)
Method in brief: as §1

[20] = system: RARb:RXRa (NR concentration 270 nM, RXRa partner concentration 90 nM)
Method in brief: as §1

| Sequence | PBM binding z-score [1] | PBM binding z-score [2] | PBM binding z-score [3] | PBM binding z-score [4] | PBM binding z-score [5] | PBM binding z-score [6] | PBM binding z-score [7] | PBM binding z-score [8] | PBM binding z-score [9] | PBM binding z-score [10] | PBM binding z-score [11] | PBM binding z-score [12] | PBM binding z-score [13] | PBM binding z-score [14] | PBM binding z-score [15] | PBM binding z-score [16] | PBM binding z-score [17] | PBM binding z-score [18] | PBM binding z-score [19] | PBM binding z-score [20] |
| --- | --- | --- | --- | --- | --- | --- | --- | --- | --- | --- | --- | --- | --- | --- | --- | --- | --- | --- | --- | --- |
| TTACCAAGGTGAATGTCGTTGATCCCTCTGTAGA | 0.755 | 0.993 | -0.247 | 0.681 | -0.413 | 1.51 | 0.279 | 1.04 | 0.788 | 0.922 | 1.97 | 2.48 | 0.0323 | 0.0146 | 0.593 | 0.524 | -0.383 | 1.12 | 0.309 | 1.34 |
| CATCCAAGGTCAGCAGGTCAGTGAAAGCGACGTG | 6.25 | 4.68 | 1.66 | 3.31 | 0.653 | 4.79 | 4.86 | 4.71 | 1.81 | 3.37 | 3.12 | 4.02 | 0.104 | 0.555 | 4.34 | 3.82 | 1.14 | 5.21 | 2.38 | 5.17 |
| ATCGAAAGATCGAGGTGAGTATAGAGAAAGGGAA | 0.0424 | 0.111 | -0.321 | -0.262 | -0.23 | 0.469 | 0.553 | 0.362 | 0.533 | 0.418 | -0.0862 | 1.27 | 0.466 | 0.643 | -0.144 | -0.176 | -0.105 | 0.139 | -0.0593 | 0.194 |
| CCAGACAGGCGAAAGGTAACTCAGTCTGGTACGC | -0.414 | -0.478 | -0.885 | -0.448 | -1.33 | 0.667 | 1.57 | 2.87 | 0.676 | 2.22 | -0.357 | -0.108 | -0.986 | -1.21 | -0.19 | -0.328 | -0.718 | -0.0922 | -0.38 | -0.0959 |
